From PubChem BioAssay
MCF10A rereplic – DNA re-replication induction in MCF 10a cells. MCF 10A DNA re-replication, Hoechst nuclear intensity, 48 h. Potency, µM (top dose mostly 46.1 µM), without a hit: at the top dose activity, positive = re-replication, most hits filed as activators. 350,000 compounds, 2.9% hits. AID 624296; note: potency is the fitted concentration of half-maximal effect; % of control where 0% means no effect; nearly all actives have a fitted effect of over 50% in size
IL-1B inflam inh – inflammasome signaling inhibition, IL-1 beta readout; THP-1 LPS/ATP IL-1B secretion, AlphaLISA, 16 h; hits give low values; 360,000 compounds, 4.7% hits; AID 743279; activity change, % at 57.5 µM; in the data active = activity change below about -50%; inconclusive = mostly about -30% to -49%; note: % is set by controls: 0 for no effect and ±100 for the full control effect
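Secreted IL-1B measured by AlphaLISA bead assay after 16 h compound exposure of THP-1 cells; compounds (final up to 57.5 uM) added 1 h before LPS (250 ng/mL) and ATP (1.25 mM) stimulation; lower signal means less secretion.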
VP16 counter – inhibits Gal4-VP16 luciferase reporter, ROR gamma counter-screen | Potency, µM (series often up to 53.6 µM), inactives show at the highest dose activity, negative = inhibition, actives largely listed as inhibitors | Drosophila S2 Gal4-VP16 UAS-luciferase, luminescence, 20 h | AID 2546 | 310,000 compounds, 3.5% hits;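 note: Gal4-VP16 expression switched on by copper sulfate through the metallothionein promoter; potency is the fitted concentration of half-maximal effect; % is set by controls: 0 for no effect and ±100 for the full control effect; nearly all actives have a fitted effect of over 50% in size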
SW480 rerep – inducers of DNA re-replication in SW480 colon cancer cells; Potency, µM (series often up to 46.1 µM), for inactives: at the highest dose re-replication activation, most hits filed as activators; SW480 DNA re-replication, Hoechst DNA content imaging, 48 h; AID 624297; 340,000 compounds, 1.8% hits; note: potency is the fitted concentration of half-maximal effect; % of control where 0% means no effect; nearly all actives have a fitted effect of over 55% in size
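Hoechst fluorescence of nuclei (405 nm excitation, 500-530 nm emission) measured by plate-scanning imager after 48 hr compound exposure at 37 C; re-replication scored as increased number of nuclei with elevated intensity.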
RORgamma inh – ROR gamma (mouse) transcription inhibition; P51450; Drosophila S2 Gal4-RORgamma UAS-luciferase reporter, 20 h; 310,000 compounds, 5.4% hits; Potency, µM (doses to about 53.6 µM), for the others: at the highest dose activity change, negative = inhibition, usual class: inhibitors; note: potency is the fitted concentration of half-maximal effect; % is set by controls: 0 for no effect and ±100 for the full control effect; nearly all actives have a fitted effect of over 60% in size
Target sequence (P51450 whole entry, looked up, the tested form may be a part): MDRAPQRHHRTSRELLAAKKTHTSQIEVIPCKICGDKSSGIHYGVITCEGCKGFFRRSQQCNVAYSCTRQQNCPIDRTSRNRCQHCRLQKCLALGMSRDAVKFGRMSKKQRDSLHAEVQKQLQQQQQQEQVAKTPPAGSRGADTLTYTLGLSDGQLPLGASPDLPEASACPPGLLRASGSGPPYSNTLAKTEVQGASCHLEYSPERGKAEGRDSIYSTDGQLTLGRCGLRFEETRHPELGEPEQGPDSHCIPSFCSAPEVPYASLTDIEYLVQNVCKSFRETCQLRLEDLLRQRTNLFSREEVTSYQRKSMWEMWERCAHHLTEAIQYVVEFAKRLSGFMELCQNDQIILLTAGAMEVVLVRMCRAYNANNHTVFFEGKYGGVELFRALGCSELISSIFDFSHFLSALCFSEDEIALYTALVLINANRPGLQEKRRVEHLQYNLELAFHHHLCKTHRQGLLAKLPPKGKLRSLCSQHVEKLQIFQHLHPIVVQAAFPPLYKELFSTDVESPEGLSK
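Stably transfected Drosophila Schneider cells are the test system, with ROR gamma fused to Gal4 and luciferase under UAS control; luminescence is read after 20 hr of 700 uM copper sulfate induction at ambient temperature.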
* marks the source's active call; other numbers are inactive results; ? = inconclusive; · = no result given; [ ] = another dose, or the depositor's remark. The list is not random: actives were taken first. Their share in the collection is about 11%. Unless noted, calls come from the whole dose curve; as a rule, active = well fitted curve in the direction sought with a large enough effect; inconclusive = small, poorly fitted or top-dose-only effect, or another doubt; inactive = no such curve, though single readings can be large; an effect the other way counts as inactive or inconclusive.

SMILES	MCF10A rereplic	IL-1B inflam inh	VP16 counter	SW480 rerep	RORgamma inh
CC(C)(O)C(=O)O	·	·	9%	·	-4%
CC(=O)NC(C)CCc1ccccc1 (centres undefined)	6%	2	-1%	-12%	-12%
CCC[N+](CC#Cc1ccccc1)(CCC)CC(=O)OC	-3%	28	?	0%	-4%
COc1ccc(NC(=O)c2oc3ccccc3c2NC(=O)C(C)(C)C)cc1	30%	-55*	28%	14%	-24%
O=c1cc(N=Nc2ccc(Cl)cc2)[nH]c(=O)[nH]1	3.7µM*	-99*	4µM*	5.2µM*	2.5µM*
Nc1[nH]c(C(=O)c2ccccc2)c(-c2ccccc2Br)c1C(=O)c1ccccc1	·	21	·	·	·
COc1cc(C(O)c2nc(/C=C/c3ccc(C(F)(F)F)cc3)cs2)ccc1F (centres undefined)	·	-20	·	·	·
COc1cccc(OC)c1C(=O)Nc1ccc(N2CCN(C(=O)c3cccs3)CC2)cc1	-5%	0	·	-4%	·
Cc1ccc(/C=C/c2nc3ccccc3c(=O)[nH]2)cc1	?	-11	?	?	2.5µM*
CCN(CC)CCC(=O)N1c2ccccc2CCc2ccc(NC(=O)OC)cc21	?	-62*	0%	?	5%
CCCCCCCCCCCCC/C=C/[C@@H](O)[C@H](CO)NC(=O)CCCCC	·	·	-10%	·	4%
O=c1[nH]c(-c2ccc(Cl)cc2)cs1	-31%	-55*	-7%	-10%	-25%
Cc1cc(C(=O)N/N=C/c2ccncc2)c2ccccc2n1	-2%	43	-2%	-23%	-36%
O=C1C(=O)N(CCCO)C(c2ccc(Br)cc2)/C1=C(\O)c1ccc(Br)cc1 (centres undefined)	11%	-11	-4%	-7%	-13%
Oc1cccc2ccc(Nc3ccccn3)nc12	5.8µM*	-110*	2%	?	12%
O=C(O)c1ccccc1NSc1ccccc1[N+](=O)[O-]	-3%	34	1%	3%	32%
O=C(Nc1ccc(S(=O)(=O)N2CCOCC2)cc1)c1cc(-c2cc(Cl)ccc2O)n[nH]1	?	?	-21%	?	-17%
COc1ccc(CCN2C(=O)C=CC2=O)cc1OC	4.6µM*	-115*	·	7.3µM*	·
O=C(/C=C/c1ccccc1)Nc1ncn[nH]1	-6%	-108*	?	?	14µM*
C=C(C)CNC(=S)Nc1sc2c(c1C(=O)OCC)CC(C)(C)OC2	6%	20	1.4µM*	-7%	1.4µM*
O=c1[nH]c(-c2ccccn2)nc2sc(-c3ccccc3)cc12	1.3µM*	-102*	1.4µM*	6.5µM*	0.32µM*
N#Cc1ccc(NC(=O)C2=COCCO2)cc1	-3%	-12	·	-7%	·
CN(C(=O)C1CCCC1)C1CCS(=O)(=O)C1 (centres undefined)	0%	-7	·	-17%	·
Nc1nnnn1/N=C/C(Br)=C/c1ccccc1	2.6µM*	-93*	?	2.8µM*	3.2µM*
Cc1ccc(CSc2nc3ccncc3[nH]2)cc1	1%	-17	7.9µM*	-14%	7.9µM*
O=C(/C=C/c1ccccc1)Nc1ccc(Br)cn1	2.1µM*	0	-3%	5.8µM*	14%
Cc1ccc(C2=NNC(c3cccc(F)c3)S2)cc1 (centres undefined)	8%	39	7.1µM*	-2%	6.3µM*
COCCNC(=O)c1cc2c(=O)n3cccc(C)c3nc2n(Cc2ccncc2)c1=N	76%	-5	0%	4%	?
C=C1CCC[C@]2(C)C[C@H]3OC(=O)C(CNC(C)CCCC(C)C)[C@H]3CC12 (some centres undefined)	12%	-99*	-19%	11%	-31%
